According to PubChem BioAssay AID1159580 (chemical genetic matrix, 2015):
The whole screen tested about 5,500 compounds, of which about 2,000 (36%) were called active. About 18% were inconclusive and are not listed. Rule as the data show it: active = normalized growth mostly below about 0.91 (no sharp cut-off); inconclusive = no clear call, values can overlap the other calls; inactive = mostly above about 0.92. The list shows a part of the results.

Assay: chemical genetic growth profiling, strain panel (AID 1159580);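 also: tested at 20 µM; growth read once vehicle control cultures reached saturation at 30 °C; 1 = growth at the plate median or of vehicle wells; lower values mean less growth of the strain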
Conditions: growth OD

Measured: normalized growth

CC(=O)[O][Hg][c]1ccccc1
active: S. cerevisiae deletion strains, locus YJR066W, strain TOR1, active compounds read low 0.00688 | S. cerevisiae deletion strains, locus YJR075W, strain HOC1, active compounds read low 0.0645 | S. cerevisiae deletion strains, locus YKL009W, strain mrt4, active compounds read low 0.0761 | S. cerevisiae deletion strains, locus YKL068W, active compounds read low 0.0552 | S. cerevisiae deletion strains, locus YKL085W, strain MDH1 (second series), active compounds read low 0.0536 | S. cerevisiae deletion strains, locus YKL085W, strain MDH1, active compounds read low 0.0536 | S. cerevisiae deletion strains, locus YKL160W, strain elf1, active compounds read low 0.0629 | S. cerevisiae deletion strains, locus YKL190W, strain CNB1, active compounds read low 0.0488 | S. cerevisiae deletion strains, locus YKR001C, strain vps1, active compounds read low 0.0636 | S. cerevisiae deletion strains, locus YKR026C, strain gcn3, active compounds read low 0.0658 | S. cerevisiae deletion strains, locus YKR091W, strain srl3, active compounds read low 0.0596 | S. cerevisiae deletion strains, locus YLL001W, strain dnm1, active compounds read low 0.0611 | S. cerevisiae deletion strains, locus YLL026W, active compounds read low 0.0582 | S. cerevisiae deletion strains, locus YLL041C, strain sdh2, active compounds read low 0.0595 | S. cerevisiae deletion strains, locus YLR027C, strain aat2, active compounds read low 0.0573 | S. cerevisiae deletion strains, locus YLR039C, strain RIC1, active compounds read low 0.0904 | S. cerevisiae deletion strains, locus YLR058C, strain SHM2, active compounds read low 0.0508 | S. cerevisiae deletion strains, locus YLR102C, strain apc9, active compounds read low 0.0618 | S. cerevisiae deletion strains, locus YLR113W, strain HOG1, active compounds read low 0.158 | S. cerevisiae deletion strains, locus YLR221C, strain rsa3, active compounds read low 0.0629 | S. cerevisiae deletion strains, locus YLR258W, strain gsy2, active compounds read low 0.0604 | S. cerevisiae deletion strains, locus YLR262C, strain YPT6 (second series), active compounds read low 0.0742 | S. cerevisiae deletion strains, locus YLR262C, strain YPT6, active compounds read low 0.103 | S. cerevisiae deletion strains, locus YLR268W, strain sec22, active compounds read low 0.0681 | S. cerevisiae deletion strains, locus YLR320W, strain mms22, active compounds read low 0.0826 | S. cerevisiae deletion strains, locus YLR330W, strain CHS5, active compounds read low 0.0544 | S. cerevisiae deletion strains, locus YLR342W, strain FKS1 (second series), active compounds read low 0.0755 | S. cerevisiae deletion strains, locus YLR342W, strain FKS1, active compounds read low 0.0633 | S. cerevisiae deletion strains, locus YLR357W, strain rsc2, active compounds read low 0.127 | S. cerevisiae deletion strains, locus YLR370C, strain arc18, active compounds read low 0.0626 | S. cerevisiae deletion strains, locus YLR371W, strain rom2, active compounds read low 0.0637 | S. cerevisiae deletion strains, locus YLR384C, strain iki3, active compounds read low 0.0624 | S. cerevisiae deletion strains, locus YLR418C, strain cdc73, active compounds read low 0.0951 | S. cerevisiae deletion strains, locus YML016C, strain PPZ1, active compounds read low 0.0524 | S. cerevisiae deletion strains, locus YML032C, strain rad52, active compounds read low 0.0836 | S. cerevisiae deletion strains, locus YML120C, strain ndi1, active compounds read low 0.0619 | S. cerevisiae deletion strains, locus YML124C, strain tub3, active compounds read low 0.0593 | S. cerevisiae deletion strains, locus YMR058W, strain fet3, active compounds read low 0.0602 | S. cerevisiae deletion strains, locus YMR078C, strain ctf18, active compounds read low 0.0736 | S. cerevisiae deletion strains, locus YMR125W, strain sto1, active compounds read low 0.0779 | S. cerevisiae deletion strains, locus YMR129W, active compounds read low 0.0611 | S. cerevisiae deletion strains, locus YMR205C, strain PFK2, active compounds read low 0.0858 | S. cerevisiae deletion strains, locus YMR223W, strain ubp8, active compounds read low 0.0679 | S. cerevisiae deletion strains, locus YMR231W, strain pep5, active compounds read low 0.0683 | S. cerevisiae deletion strains, locus YMR263W, strain SAP30, active compounds read low 0.0622 | S. cerevisiae deletion strains, locus YMR307W, strain GAS1, active compounds read low 0.119 | S. cerevisiae deletion strains, locus YNL067W, strain RPL9B, active compounds read low 0.0529 | S. cerevisiae deletion strains, locus YNL071W, strain lat1, active compounds read low 0.0614 | S. cerevisiae deletion strains, locus YNL128W, strain TEP1, active compounds read low 0.0633 | S. cerevisiae deletion strains, locus YNL153C, strain GIM3, active compounds read low 0.0495 | S. cerevisiae deletion strains, locus YNL183C, strain NPR1, active compounds read low -0.000716 | S. cerevisiae deletion strains, locus YNL209W, strain ssb2, active compounds read low 0.0586 | S. cerevisiae deletion strains, locus YNL233W, strain BNI4, active compounds read low 0.0544 | S. cerevisiae deletion strains, locus YNL248C, strain rpa49, active compounds read low 0.0785 | S. cerevisiae deletion strains, locus YNL250W, strain rad50, active compounds read low 0.0635 | S. cerevisiae deletion strains, locus YNL271C, strain bni1, active compounds read low 0.0615 | S. cerevisiae deletion strains, locus YNL298W, strain CLA4, active compounds read low 0.0614 | S. cerevisiae deletion strains, locus YNL307C, strain MCK1, active compounds read low 0.0689 | S. cerevisiae deletion strains, locus YNL322C, strain KRE1 (second series), active compounds read low 0.0671 | S. cerevisiae deletion strains, locus YNL322C, strain KRE1, active compounds read low 0.0528 | S. cerevisiae deletion strains, locus YNR049C, strain mso1, active compounds read low 0.0595 | S. cerevisiae deletion strains, locus YNR052C, strain pop2, active compounds read low 0.0629 | S. cerevisiae deletion strains, locus YOL006C, strain TOP1, active compounds read low 0.102 | S. cerevisiae deletion strains, locus YOL147C, strain pex11, active compounds read low 0.058 | S. cerevisiae deletion strains, locus YOR001W, strain rrp6, active compounds read low 0.0684 | S. cerevisiae deletion strains, locus YOR061W, strain CKA2, active compounds read low 0.0465 | S. cerevisiae deletion strains, locus YOR069W, strain VPS5, active compounds read low 0.0482 | S. cerevisiae deletion strains, locus YOR070C, strain gyp1, active compounds read low 0.0606 | S. cerevisiae deletion strains, locus YOR080W, strain dia2, active compounds read low 0.0661 | S. cerevisiae deletion strains, locus YOR083W, strain WHI5, active compounds read low 0.0628 | S. cerevisiae deletion strains, locus YOR106W, strain vam3, active compounds read low 0.0631 | S. cerevisiae deletion strains, locus YOR136W, strain idh2, active compounds read low 0.0713 | S. cerevisiae deletion strains, locus YOR144C, strain elg1, active compounds read low 0.0581 | S. cerevisiae deletion strains, locus YOR184W, strain ser1, active compounds read low 0.073 | S. cerevisiae deletion strains, locus YOR231W, strain MKK1, active compounds read low 0.132 | S. cerevisiae deletion strains, locus YOR265W, strain rbl2, active compounds read low 0.0563 | S. cerevisiae deletion strains, locus YOR270C, strain vph1, active compounds read low 0.0933 | S. cerevisiae deletion strains, locus YOR290C, strain snf2, active compounds read low 0.0699 | S. cerevisiae deletion strains, locus YOR316C, strain cot1, active compounds read low 0.0597 | S. cerevisiae deletion strains, locus YPL051W, strain arl3, active compounds read low 0.063 | S. cerevisiae deletion strains, locus YPL055C, strain LGE1, active compounds read low 0.076 | S. cerevisiae deletion strains, locus YPL078C, strain atp4, active compounds read low 0.0655 | S. cerevisiae deletion strains, locus YPL106C, strain sse1, active compounds read low 0.1 | S. cerevisiae deletion strains, locus YPL240C, strain hsp82, active compounds read low 0.0559 | S. cerevisiae deletion strains, locus YPL241C, strain CIN2, active compounds read low 0.0515 | S. cerevisiae deletion strains, locus YPL256C, strain CLN2, active compounds read low 0.132 | S. cerevisiae deletion strains, locus YPR119W, strain clb2, active compounds read low 0.0616 | S. cerevisiae deletion strains, locus YPR141C, strain kar3, active compounds read low 0.0673 | S. cerevisiae deletion strains, locus YPR163C, strain tif3, active compounds read low 0.0707 | S. cerevisiae deletion strains, locus YPR167C, strain met16, active compounds read low 0.0616 | S. cerevisiae deletion strains, strain wtn01, active compounds read low 0.0633 | S. cerevisiae strains, strain wild type, active compounds read low 0.0493
